Bioassay records deposited in PubChem by several laboratories.
Rows were chosen to be rich in hits. Some 4.2% of all compounds tested hit in one or more screens of this group.
NLRP3 yeast inh: blocks the NALP3 inflammasome reconstituted in yeast; Yeast reconstituted NLRP3/ASC/caspase-1, beta-gal luminescence, 24 h; inhibition, % at 10 µM; hit rate 0.39% among 330,000; AID 2825;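 active means inhibition of 50% or more; inactive means inhibition below 50%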;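 further: plate controls were induced DMSO wells for no effect and uninduced yeast grown without galactose for full effect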
TIM10 inh: inhibits growth of TIM10 yeast strain. S. cerevisiae TIM10 strain growth, BacTiter-Glo luminescence, 24 h. inhibition, % at 10 µM. hit rate 1.4% among 330,000;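 active means inhibition of 40% or more at the single tested concentration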;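 further: wild-type TIM10 isogenic control strain grown at permissive 25 °C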
tim10-1 inh: growth inhibitors of tim10-1 mutant yeast; S. cerevisiae tim10-1 ts strain growth, BacTiter-Glo, 24 h; AID 463190; inhibition, % at 20 µM; hit rate 2.2% among 330,000;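 active means inhibition of at least 40%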;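 further: mutant grown at 25 °C; 0% = DMSO wells with yeast and 100% = wells holding no yeast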
tim23-1 inh: inhibits growth of tim23-1 mutant yeast; inhibition, % at 20 µM; hit rate 1.3% among 330,000; S. cerevisiae tim23-1 growth, BacTiter-Glo luminescence, 24 h;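 active means growth inhibition of the mutant yeast at or above 50%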;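 further: temperature-sensitive mutant grown at 25 °C; plate controls were DMSO-treated mutant yeast for no effect and medium wells lacking yeast for full effect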
NALP1 inh: NALP1 inhibition | S. cerevisiae NALP1/ASC/caspase-1 growth, X-gal OD620, 72 h | inhibition, % at 10 µM | hit rate 0.61% among 280,000 | AID 2071; in the data active means inhibition mostly above about 24%, no sharp cut-off; inactive means mostly below about 32%
PfHsp90 yeast 2: inhibits growth of yeast expressing Plasmodium falciparum Hsp90; inhibition, % at 9.4 µM; AID 504621; S. cerevisiae expressing PfHsp90, BacTiter-Glo ATP, 48 h; yeast lacking PDR1 and PDR3 efflux regulators; hit rate 0.32% among 310,000;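 active means every replicate shows inhibition above about 80%, whatever the replicate mean, limit read from the data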;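 further: 0% = DMSO neutral controls and 100% = 20 µM radicicol positive controls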
tim10-1 conf: tim10-1 yeast growth inhibition, confirmed. AID 463213. hit rate 56% among 7,400. shares compounds with tim10-1 inh. inhibition, % at 20 µM. S. cerevisiae tim10-1 ts strain growth, BacTiter-Glo, 24 h;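 active means inhibition of yeast growth at or above a set limit in either of two repeat tests at 20 µM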;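 further: tim10-1 mutant grown at permissive 25 °C to find synthetic lethal compounds; 0% = DMSO yeast wells and 100% = medium wells without yeast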
* marks the source's active call; other numbers are inactive results; . = not tested or not shown.

SMILES	NLRP3 yeast inh	TIM10 inh	tim10-1 inh	tim23-1 inh	NALP1 inh	PfHsp90 yeast 2	tim10-1 conf
COC(=O)c1ccccc1NC(=O)C1CCCN(S(=O)(=O)c2ccccc2)C1 (centres undefined)	29	9	40*	39	-9	-1	29
CN1CCN(C(=S)NC(=O)/C=C/c2cccs2)CC1	25	-18	8	13	6	-6	.
NS(=O)(=O)c1ccc(NNC(=O)c2ccccc2C(=O)O)cc1	11	12	2	0	.	20	.
CCOc1ccc2nc(SCC(=O)NNC(=O)c3ccco3)c(C)cc2c1	1	9	10	-2	5	8	.
CC(=O)c1ccc(NC(=S)NC(C)c2ccc(Cl)cc2Cl)cc1 (centres undefined)	1	26	56*	27	8	.	33*
COc1ccc(NC(C)(C)c2nnnn2-c2c(C)cccc2C)cc1	-9	23	40*	38	4	-3	32*
Cc1ccc(CN2CCSc3ccc(C(=O)N4CCOCC4)cc32)cc1	21	4	41*	38	6	0	15
O=C1/C(=C/c2cccnc2)SC(=S)N1c1ccc(F)cc1	24	15	16	20	31	-2	.
Cc1ccccc1NC1=C(Cl)C(=O)OC1OC(=O)c1ccccc1C (centres undefined)	12	35	40*	39	46	58	16
C=CCOC(=O)C1=C(C)OC(N)=C(C#N)C1c1c(C)nn(-c2ccccc2)c1Cl (centres undefined)	-5	4	37	41	-7	32	.
COC(=O)C1=C(C(=O)OC)[C@@H]2N(Cc3ccccc3)c3ccccc3[C@@]23C[C@@H](C(=O)OC)N(C(=O)c2cccs2)C3=N1	15	18	42*	42	.	-14	30
Cc1cc(C)nc(-n2nc(C)cc2NC(=O)CNCc2ccccc2)n1	2	2	26	4	.	.	.
Nc1nc2ccccc2n1CCOc1ccc(F)cc1	4	2	-1	0	-5	8	.
O=C(COc1ccc(Cl)cc1Cl)Nc1ccc(S(=O)(=O)NC2=NCCCCC2)cc1	4	39	44*	13	27	11	39*
Cc1noc2ncnc(Sc3c(Cl)cccc3Cl)c12	-16	23	25	5	-8	9	.
CCN1CCSc2ccc(C(=O)NCc3cccc(Br)c3)cc21	4	11	41*	46	7	-16	35*
Cc1ccc(NC(=O)Cc2nnc(SCC(=O)NC3=NCCS3)n2C)cc1	0	7	-16	-5	26	3	.
Cc1cc(C)c(S(=O)(=O)c2ccccc2)c(OC(=O)c2c(F)cccc2F)n1	18	30	31	46	10	-17	.
O=C1C2C3C=CC(C3)C2C(=O)N1CCN1CCN(S(=O)(=O)/C=C/c2ccccc2)CC1 (centres undefined)	15	16	42*	20	9	9	23
Cc1cc(N(CCO)CCO)ccc1N=Nc1cc(F)ccc1F	28	16	41*	45	8	.	38*
O=C(c1ccc(Oc2ccccc2)cc1)c1nc2c(n1O)CCCC2	-62	30	41*	15	0	.	16
Cc1nc2sc3c(=O)[nH]nnc3c2c(C)c1Br	14	8	42*	43	9	-9	31
N/C(=N\OC(=O)c1cc(Br)ccc1Cl)c1cccnc1	-6	31	47*	-13	-11	-16	49*
COc1cccc2sc(Nc3nc(-c4ccccn4)cs3)nc12	13	13	52*	50	-12	107*	34*
Cc1c(C(=O)N2CCOCC2)sc2nc(-c3ccccc3)cn12	6	-11	6	8	-2	45	.
SMILES	NLRP3 yeast inh	TIM10 inh	tim10-1 inh	tim23-1 inh	NALP1 inh	PfHsp90 yeast 2	tim10-1 conf
C[C@@H](NC(=O)[C@@H]1Cc2ccccc2CN1C(=O)OC(C)(C)C)C(=O)NCC1CCCO1 (some centres undefined)	6	12	4	11	0	20	.
Clc1ccc(C2=CC(c3ccco3)n3ncnc3N2)cc1 (centres undefined)	17	29	43*	24	4	-4	33*
CC(C)(C)C(=O)NC(=S)Nc1ccc(Cc2ccncc2)cc1	44	32	44*	38	20	0	30
CC(C)N(CCc1ccncc1)C(=S)Nc1cccc(Cl)c1	-14	-4	-14	13	-4	-41	.
CC[n+]1c(/C=C2\C=C(C)CC(C)C2)sc2ccccc21 (centres undefined)	-2	22	30	35	14	-7	.
OC(CNCCc1ccc(C(F)(F)F)cc1)COc1ccc2ccccc2c1 (centres undefined)	27	7	48*	-94	96*	13	-7
O=C(O)c1ccc(N2CCc3ccccc32)c([N+](=O)[O-])c1	6	17	3	2	-7	0	.
O=c1c2cn[nH]c2nc(SCc2cc(=O)n3cc(Br)ccc3n2)n1-c1ccc(Br)cc1	3	11	16	1	4	-14	.
O=C(c1cn(-c2ccccc2)nc1-c1ccc(Cl)s1)N1CCOCC1	9	21	44*	25	40	-124	25
CN(C)c1nc(OCCNC(=O)Nc2ccccc2)nc(N2CCCCC2)n1	1	16	40*	21	7	-4	18
CCC(=O)N1CCN(c2ccc(Cl)cc2NC(=O)c2ccc([N+](=O)[O-])o2)CC1	23	27	40*	31	5	-5	27
COC(=O)c1ccc(Nc2c([N+](=O)[O-])c(=O)oc3ccccc23)cc1	13	-14	-7	11	1	10	.
Cc1ccc([N+](=O)[O-])cc1NC(=S)NC(=O)CC(C)(C)C	18	23	43*	41	8	-8	26
O=C(O)[C@H](Cc1ccccc1)NC(=O)N1CCN(c2ccccc2)CC1	3	-3	10	16	.	-19	.
Cc1nn(-c2ccc(F)cc2)c(-n2cccc2)c1C(=O)N1CCN(C(=O)c2ccco2)CC1	4	7	2	6	6	15	.
Cc1ccc(C)c(N2CCN(C(=O)c3ccc4c(c3)c(C)c(C)n4C)CC2)c1	8	27	43*	36	8	14	18
O=C1c2cccc(Cl)c2C(=O)c2c1cccc2N1CCCC1	27	38	53*	42	.	19	38*
Cc1cccc(Oc2coc3cc(O)ccc3c2=O)c1	10	19	48*	34	33	0	15
CCCc1ccc(-c2cc(C(=O)N/N=C/c3ccc([N+](=O)[O-])o3)c3ccccc3n2)cc1	21	31	44*	46	-2	-9	49*
COc1ccc(CNC(=O)C2CCCN2S(=O)(=O)c2ccc(F)cc2)cc1 (centres undefined)	6	6	20	9	-3	-21	.
